# SNCA expr inhib: Primary qHTS assay for inhibitors of alpha-synuclein gene (SNCA) expression. HEK-293 SNCA-luciferase knock-in, luminescence, 24 h. Potency, µM (top dose mostly 57.2 µM), for inactives: top-dose activity change, negative = inhibition, usual class: inhibitors. 140,000 tested, 0.17% active. AID 1671194, 2021;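 further: plate controls were DMSO cells for no effect and cell-free wells for full effect; nearly all actives have a fitted effect of over 45% in size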
# hNpr1 antagonist: Natriuretic polypeptide receptor (hNpr1) antagonism - Primary qHTS; Atrial natriuretic peptide receptor 1 (Homo sapiens), P16066; HEK293 hNpr1 GloSensor cGMP, ANP-stimulated luminescence; Potency, µM (titrated, usually from 46.3 µM), for the others: at the top dose activity change, negative = inhibition, hits mostly inhibitors; 76,000 tested, 1.6% active; calls by dose curve; further: on the % scale 0 is the no-effect control and ±100 the full control effect; nearly all actives have a fitted effect of over 60% in size
#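 Compound pre-incubated 30 min at room temperature on GloSensor-loaded HEK293 cells stably carrying hNpr1 and the pGS-40F cGMP biosensor. Stimulation uses hNppA at 0.1 nM final; luminescence is taken at baseline and 20 min post-agonist.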
# HEK293 viab: GF-AFC viability counterscreen for inhibitors of alpha-synuclein gene (SNCA) expression; HEK-293-SNCA-luc viability, GF-AFC fluorescence, 24 h; Potency, µM (highest dose often 57.1 µM), without a hit: top-dose activity change, negative = cytotoxicity, usual class: cytotoxic; 150,000 tested, 0.12% active; AID 1671193, 2021;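 further: 0% = DMSO-treated cells and -100% = medium-only wells without cells; nearly all actives have a fitted effect of over 30% in size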
#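 HEK-293-SNCA-luc cells (1500/well) plated 24 h, then exposed 24 h to a dilution series; GF-AFC added 30 min at 37C, fluorescence 405/540 nm; normalised to medium-only and DMSO wells, Hill fit.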
# 3T3 cytotox: Cytotoxic Profiling in NIH 3T3 Cell Line of Diverse Libraries Using Quantitative High-Throughput Screening | Potency, µM (doses to about 96.7 µM), inactives show top-dose activity change, negative = cytotoxicity, hits mostly inhibitors | AID 1345082, 2018 | 94,000 tested, 4.3% active | NIH 3T3 viability, CellTiter-Glo ATP luminescence, 48-72 h; further: on the % scale 0 is the no-effect control and ±100 the full control effect; nearly all actives have a fitted effect of over 55% in size
#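 Viability of NIH 3T3 cells after 48 or 72 hr compound treatment at 37 °C was assessed by CellTiter-Glo, with luminescence imaged following a 10 min room-temperature step.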
# HEK cytotox: Cytotoxic Profiling in HEK 293 Cell Line of Diverse Libraries Using Quantitative High-Throughput Screening; HEK 293 viability, ATP luminescence (CellTiter-Glo), 48-72 h; AID 1345083, 2018; 94,000 tested, 6.6% active; Potency, µM (doses to about 115 µM), for the others: at the highest dose activity change, negative = cytotoxicity, usual class: inhibitors; further: on the % scale 0 is the no-effect control and ±100 the full control effect; nearly all actives have a fitted effect of over 60% in size
#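 qHTS cytotoxicity; HEK 293, 250 cells/well; compound pinned; 48 or 72 hr, 37 degree Celsius, 5% CO2, 95% humidity; CellTiter-Glo, 10 min RT; luminescence (ATP).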
# FLuc inh-1: Firefly luciferase inhibition profiling of diverse chemical library using quantitative high-throughput screening. Potency, µM (top dose mostly 115 µM), usual class: inhibitors. purified P. pyralis luciferase, luminescence, biochemical. 76,000 tested, 2.5% active; further: on the % scale 0 is the no-effect control and ±100 the full control effect; nearly all actives have a fitted effect of over 65% in size
# Target sequence (P08659 whole entry, looked up): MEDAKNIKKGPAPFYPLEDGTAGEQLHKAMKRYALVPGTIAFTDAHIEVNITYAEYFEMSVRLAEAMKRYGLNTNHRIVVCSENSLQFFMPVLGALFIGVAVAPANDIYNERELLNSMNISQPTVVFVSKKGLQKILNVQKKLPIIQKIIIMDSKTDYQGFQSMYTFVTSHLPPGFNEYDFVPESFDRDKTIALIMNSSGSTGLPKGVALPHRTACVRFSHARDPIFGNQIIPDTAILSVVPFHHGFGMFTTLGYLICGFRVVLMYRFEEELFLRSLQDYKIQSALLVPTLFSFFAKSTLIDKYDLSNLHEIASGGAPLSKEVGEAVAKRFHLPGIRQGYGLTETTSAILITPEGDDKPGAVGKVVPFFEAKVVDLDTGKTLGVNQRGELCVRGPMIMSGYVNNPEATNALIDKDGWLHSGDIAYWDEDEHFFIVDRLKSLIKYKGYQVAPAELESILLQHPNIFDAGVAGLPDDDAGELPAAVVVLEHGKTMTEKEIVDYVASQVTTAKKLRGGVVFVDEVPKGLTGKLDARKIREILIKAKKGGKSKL
#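 Luminescence read by CCD imager after adding enzyme (10nM final) to wells holding compound, titrated in qHTS. Substrates 10uM each D-luciferin and ATP; buffer 50mM Tris acetate pH 7.5, 10mM Mg acetate, Tween-20, BSA.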
# FLuc SDR no ATP: Firefly luciferase (FLuc-C-HiBiT) SDR gain of signal screen - without ATP | shares compounds with FLuc inh-1 | Purified FLuc-C-HiBiT, Nano-Glo HiBiT luminescence, no ATP | Potency, µM (top dose mostly 32.7 µM), for inactives: at the top dose activation (signal gain), usual class: activators | 1,300 tested, 7.8% active; further: nearly all actives have a fitted effect of over 55% in size
# FLuc SDR ATP: Firefly luciferase (FLuc-C-HiBiT) SDR gain of signal screen - plus ATP; shares compounds with FLuc inh-1; purified FLuc-C-HiBiT + ATP, HiBiT complementation luminescence; Potency, µM (top dose mostly 32.7 µM), for inactives: top-dose activation (gain of signal), usual class: activators; 1,300 tested, 8.7% active;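 further: signal reports ligand binding via conformational change of the enzyme rather than luciferase catalysis; % of control where 0% means no effect; nearly all actives have a fitted effect of over 55% in size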
# FLuc inh-2: Firefly luciferase (FLuc-C-HiBiT) enzymatic inhibition screen - Functional assay. Potency, µM (doses to about 32.7 µM), without a hit: at the top dose activity change, negative = inhibition, hits mostly inhibitors. 1,300 tested, 42% active. purified FLuc-C-HiBiT enzyme, luciferin luminescence. shares compounds with FLuc inh-1; further: on the % scale 0 is the no-effect control and ±100 the full control effect; nearly all actives have a fitted effect of over 70% in size
# The depositor's hits bear a star; i = inactive; ? = inconclusive; . = not tested or not shown; [ ] = another dose, or the depositor's remark. This is a sample that favours compounds with a hit; in the whole collection about 7.2% have one here. Unless noted, the call rests on the fitted dose curve; in most records, active means well fitted curve in the direction sought with a large enough effect; inconclusive means small, poorly fitted or top-dose-only effect, or another doubt; inactive means no such curve, though single readings can be large; an effect the other way counts as inactive or inconclusive. Potency means the concentration at half of the fitted maximal effect.
SMILES,SNCA expr inhib,hNpr1 antagonist,HEK293 viab,3T3 cytotox,HEK cytotox,FLuc inh-1,FLuc SDR no ATP,FLuc SDR ATP,FLuc inh-2
COc1ccccc1-c1ccc(C(=O)N2CCC(C(=O)NCC3CC3)CC2)cc1,-8%,.,-10%[12.5 µM],-25%,?,.,.,.,.
COc1ccc(OC2CN(S(=O)(=O)c3c(C)noc3C)C2)cc1,7%,.,8%,0%,1%,.,.,.,.
O=C(O)c1ccc(-c2noc(-c3cccc(C(F)(F)F)c3)n2)cc1,.,.,.,.,.,.,12%,20%,?
NC(=O)[C@H](CC1CCCCC1)NC(=O)[C@H]1CN(C(=O)C2CCNCC2)CCN1C(=O)NC1CCCCC1,2%,1%,-3%,0%,-1%,i,.,.,.
O=C(O)c1ccc(C2CCCN(C(=O)CCCn3cncn3)C2)cc1 (configuration not stated),-5%,3%,4%,-1%,-3%,i,.,.,.
CSc1ccc(/C=C/c2nc3ccccc3n2S(=O)(=O)c2ccc(F)c(C)c2)cc1,-84%,.,-6%,.,.,.,5µM*,?,0.7µM*
O=C(Cn1ccn2nc(-c3ccccc3)c(CO)c2c1=O)Nc1cccc(Br)c1,-16%,-21%,-16%,-26%,?,i,.,.,.
CSc1ccc(CNC(=O)c2nnn3c2COC(c2ccc(F)cc2)C3)cc1 (configuration not stated),11%,-2%,-4%,-1%,-22%,i,.,.,.
COc1ccc(-c2nc3ccccc3s2)cc1NC(=O)COc1cccc(C)c1,118%,.,10%,.,.,.,15%,8%,-13%
Cc1ccc(-n2ncc3c(N4CCCCCC4)ncnc32)cc1Cl,9%,.,2%,.,.,.,?,?,0.7µM*
CN(C)C1CCN(c2ccc(-c3nc(CCCc4ccccc4)no3)cn2)CC1,90%,-15%,?,35µM*,28µM*,5.6µM*,11%,13%,-17%
O=C1CC2CCN(Cc3nc4ccccc4s3)CC2CCN1 (configuration not stated),-7%,.,-4%,3%,-1%,.,.,.,.
O=C(Nc1ccc(Cl)cc1)N1CCCC(C(=O)N2CCC(c3nc4ncccc4[nH]3)C2)C1 (configuration not stated),10%,.,10%,-20%,-27%,.,.,.,.
COc1ccc(OC)c(CNC(=O)C2CCCCC(=O)N2)c1 (configuration not stated),-9%,-2%,4%,-2%,-1%,i,.,.,.
CC(C)NC(=O)NCCNC(=O)c1ccc(-c2cccc(C(F)(F)F)c2)cc1,.,.,.,?,-26%,.,.,.,.
O=C1NC2(CCN(C(=O)c3cccnc3)CC2)Oc2ccccc21,26%[87.6 µM],-11%[70.6 µM],6%[87.6 µM],-11%[138 µM],-2%[172 µM],i,.,.,.
CN(C)C(=O)C1CCc2nnc(C3CCN(C(=O)c4ccc(Cl)cc4Cl)CC3)n21 (configuration not stated),5%,.,0%,i,i,.,.,.,.
Cc1ccc(OCC(=O)N2CCC(c3noc(-c4ccccn4)n3)C2)cc1 (configuration not stated),0%,7%,8%,i,14%,i,.,.,.
Cc1cc(-c2cc3c(cn2)CN(Cc2ccccn2)CCN3)ccn1,22%[87.6 µM],2%[70.6 µM],8%[87.6 µM],89µM*,?,14µM*,21%[49.3 µM],19%[49.3 µM],?
CCc1ccc(-n2c(N3CCN(c4cccc(C)c4C)CC3)nc3ccccc3c2=O)cc1,0%,.,2%,.,.,.,.,.,.
O=S(=O)(Nc1cccn2nc(C3CC3)nc12)c1cccnc1,10%,7%,4%,-21%,-13%,i,.,.,.
COc1ccc(NC(=O)Nc2ccc(C)n(CC(=O)N3CCCC(C)C3)c2=O)cc1 (configuration not stated),38%,4%,-7%,-29%,-16%,7.1µM*,?,?,7.9µM*
CNC(=O)c1cc(C2CC2)nc2onc(C3CCCN3C(=O)c3ccc(C)cc3)c12 (configuration not stated),.,.,.,-10%,i,.,.,.,.
COc1cccc(C(=O)N2CCCC(n3cc(-c4nc(-c5ccccc5)no4)nn3)C2)c1 (configuration not stated),16%,?,-14%,?,?,?,.,.,.
O=S(=O)(Nc1cccc(-c2ccc(N3CCOCC3)nn2)c1)c1cc(C(F)(F)F)ccc1Cl,86%,.,2%,.,.,.,.,.,.
Clc1ccc(CN2CCc3nc(Nc4ccc5c(c4)OCCO5)ncc3C2)cc1,3%,.,-18%,.,.,.,.,.,.
Clc1ccc(-c2cc3c(cn2)CN(Cc2ccncc2)CCN3)cc1,-20%[87.6 µM],?,-2%[87.6 µM],?,89µM*,2.2µM*,31%[49.3 µM],?,16µM*
C#CCNC(=O)C1=NOC2CN(S(C)(=O)=O)CC12 (configuration not stated),-2%[87.6 µM],.,1%[87.6 µM],1%[138 µM],i,.,.,.,.
CN1c2cc(C(=O)N3CCN(c4ccccc4)CC3)ccc2C(=O)N2CCCCC21 (configuration not stated),21%,0%,9%[12.5 µM],-9%,?,i,.,.,.
O=C(Nc1ccccc1C(=O)O)c1cccc(S(=O)(=O)N2CCCC2)c1,60%,.,0%,.,.,.,17%,13%,?

# Screens from PubChem BioAssay.
